In the library only some 2.3% were active in any assay of this set; here they are far more common.
PTHR1 ag: qHTS for PTHR1 Agonists: Primary Screen. 410,000 compounds, 0.075% hits. Potency, µM (titrated, usually from 115 µM), for the others: at the highest dose activation, most hits filed as activators. HEK293 GP2 PTHR1 cells, GloSensor cAMP luminescence, 1 h; further: nearly all actives have a fitted effect of over 55% in size
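HEK-293-derived GP2 cells expressing PTHR1 and a GloSensor cAMP reporter, 3,000/well, plated overnight, given luciferin plus IBMX (each 0.5 mM as added) for 1 h at 37 °C, then compound for 1 h at 37 °C. Luminescence was read after 15 min at room temperature.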
12-LOX inh: Primary qHTS assay for inhibitors of human arachidonate 12S-lipoxygenase (ALOX12): Round 2 | Potency, µM (top dose mostly 108 µM), inactives show top-dose activity change, negative = inhibition, actives largely listed as inhibitors | 580,000 compounds, 1.1% hits | purified 12hLO, xylenol orange hydroperoxide absorbance | Polyunsaturated fatty acid lipoxygenase ALOX12 (Homo sapiens), P18054; further: on the % scale 0 is the no-effect control and ±100 the full control effect
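Purified human 12hLO at 150 nM in 25 mM Hepes, 0.01% Triton X-100, pH 7.0, preincubated 15 min at room temperature with compound. Reaction started with 40 uM arachidonic acid, 30 min at room temperature. Hydroperoxide measured by Fe-xylenol orange, 573/405 nm absorbance ratio.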
GLP1R inv ag: qHTS of GLP-1 Receptor Inverse Agonists (Inhibition Mode); HEK293 GLP-1R CRE-luciferase, luminescence, 24 h; GLP-1R form is constitutively active; Glucagon-like peptide 1 receptor (Homo sapiens), P43220; 410,000 compounds, 1.6% hits; Potency, µM (highest dose often 38.3 µM), inactives show at the top dose activity change, negative = inhibition, hits mostly inhibitors; further: on the % scale 0 is the no-effect control and ±100 the full control effect; nearly all actives have a fitted effect of over 55% in size
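Assay principle: reduced luminescence from a cAMP-responsive reporter in HEK293 cells co-expressing a constitutively active GLP-1R. Conditions: 24 hr compound incubation, 37 deg C, 5% CO2.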
Glioma ERSR ind: qHTS for Inducers of the Endoplasmic Reticulum Stress Response (ERSR) in Human Glioma: qHTS; 420,000 compounds, 0.02% hits; U87-MG GRP78 promoter luciferase reporter, 16 h; Potency, µM, without a hit: top-dose activation, most hits filed as activators; further: series mostly up to about 76 µM; % of control where 0% means no effect; nearly all actives have a fitted effect of over 35% in size
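Stably transfected U87-MG glioma cells carrying a GRP78-based luciferase sensor; 16 h compound incubation. Luminescence end-point read 10 min after Bright-Glo addition at room temperature.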
GLP-1R agonist: qHTS of GLP-1 Receptor Agonists. Potency, µM (titrated, usually from 45.6 µM), for inactives: at the highest dose activation, usual class: activators. 380,000 compounds, 0.007% hits. AID 624172, 2012. Glucagon-like peptide 1 receptor (Homo sapiens), P43220. HEK293 GLP-1R CRE-luciferase, luminescence, 4-6 h; cells express a hypersensitive GLP-1R form; further: % of control where 0% means no effect
GLS inhibitor: qHTS for Inhibitors of Glutaminase (GLS). Potency, µM (doses to about 45.5 µM), for the others: top-dose activity change, negative = inhibition, usual class: inhibitors. 410,000 compounds, 0.21% hits. GLS enzymatic activity, qHTS titration. Glutaminase kidney isoform, mitochondrial (Homo sapiens), O94925; further: on the % scale 0 is the no-effect control and ±100 the full control effect
Target sequence (O94925 whole entry, looked up, canonical isoform): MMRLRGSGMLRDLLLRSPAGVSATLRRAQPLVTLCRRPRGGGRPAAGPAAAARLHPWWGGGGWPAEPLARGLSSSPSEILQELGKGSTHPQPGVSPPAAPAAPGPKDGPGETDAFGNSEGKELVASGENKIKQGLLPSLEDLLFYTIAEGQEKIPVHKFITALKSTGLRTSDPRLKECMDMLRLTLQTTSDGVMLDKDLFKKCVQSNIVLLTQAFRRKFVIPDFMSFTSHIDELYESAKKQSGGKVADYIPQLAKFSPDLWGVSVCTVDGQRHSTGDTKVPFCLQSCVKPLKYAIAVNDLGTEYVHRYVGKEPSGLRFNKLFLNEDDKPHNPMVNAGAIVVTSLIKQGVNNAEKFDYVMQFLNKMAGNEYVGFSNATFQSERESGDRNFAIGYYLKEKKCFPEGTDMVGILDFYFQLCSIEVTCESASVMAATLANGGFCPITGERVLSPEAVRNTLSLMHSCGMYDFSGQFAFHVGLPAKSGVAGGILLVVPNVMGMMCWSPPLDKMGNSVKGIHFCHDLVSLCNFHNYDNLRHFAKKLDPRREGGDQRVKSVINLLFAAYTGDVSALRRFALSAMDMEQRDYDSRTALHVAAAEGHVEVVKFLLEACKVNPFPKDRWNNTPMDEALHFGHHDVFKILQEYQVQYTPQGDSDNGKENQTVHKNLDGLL
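Glutamate formation by hKGA was monitored fluorometrically using coupled glutamate oxidase, HRP and Amplex Red. Substrate was added as 1 mM L-glutamine solution; incubation was 30 min at RT after an initial read.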
* = called active by the depositor; i = inactive; ? = inconclusive; / = no result given; ! = not active in a repeat; [ ] = dose if it differs, or a comment. The call rests on the fitted dose curve; in most records, active means well fitted curve in the direction sought with a large enough effect; inconclusive means small, poorly fitted or top-dose-only effect, or another doubt; inactive means no such curve, though single readings can be large; an effect the other way counts as inactive or inconclusive. Potency means the concentration at half of the fitted maximal effect.

SMILES	PTHR1 ag	12-LOX inh	GLP1R inv ag	Glioma ERSR ind	GLP-1R agonist	GLS inhibitor
COc1ccc(S(=O)(=O)NC[C@@H]2C=C(C)[C@H](CC(=O)NCc3ccc(C#N)cc3)C[C@H]2C(C)C)cc1	/	35µM*	/	/	/	/
Cc1ccc(S(=O)(=O)N2CCC(=O)N(C(COCc3ccc(Cl)cc3)Cc3ccccc3)CC2)cc1 (configuration not stated)	i	-8%	11µM*	-3%	8%	-1%
Cc1cc(N2C(=O)C(O)=C(C(=O)c3ccc(C)o3)C2c2ccc([N+](=O)[O-])cc2)no1 (configuration not stated)	-24%	40µM*	6%	-4%	-3%	10%
Clc1ccc(-c2nc(N3CCCC3)c3ccccc3n2)cc1	/	12%	/	/	/	/
CC(O)C(NS(=O)(=O)c1ccc(Cl)cc1)C(=O)OCC(=O)c1c[nH]c2ccccc12 (configuration not stated)	-24%	?	5.6µM*	16%	8%	0%
Cc1cc(OCC(=O)NC2CC(C)(C)NC(C)(C)C2)c(C)cc1Br	i	-1%	4.5µM*	-5%	0%	-3%
O=C(O)c1cc(-c2ccco2)nc2cc3ccccc3cc12	-41%	20µM*	-2%	3%	0%	0%
O=C(c1cc2ccc3cccnc3c2[nH]1)N1CCCCC1	-92%	-5%	6.3µM*	-10%	/	-8%
CSc1nnc(C)c(/C=C/NOCc2cccc(F)c2)n1	i	?	7%	-3%	9%	-3%
CCOC(=O)COc1ccc2c(=O)c(Oc3cc(C)c(Cl)c(C)c3)coc2c1	/	7%	/	/	/	/
CCCc1cc(=O)[nH]c(SCc2noc(-c3ccc(F)cc3)n2)n1	/	-1%	/	/	/	/
O=C(c1cc2ccccc2oc1=O)N1CCN(Cc2cccc(Cl)c2)CC1	/	-1%	/	/	/	/
Cn1nc(C(C)(C)C)c([N+](=O)[O-])c1C(=O)Nc1ccc(Br)cc1	-42%	46%	2.8µM*	-3%	1%	-10%
Cc1cc(OCc2nn[nH]n2)c2c(C)c(C)c(=O)oc2c1	/	-19%	/	/	/	/
CCOC(=O)C1=C(C)N(C[C@@H]2CC[C@@H](Cc3ccc(-c4ccccc4)cc3)O2)C(=O)NC1c1ccc(SCc2ccco2)c([N+](=O)[O-])c1 (some centres not stated)	-21%	18µM*	5%	-1%	-5%	1%
CC(C)C[C@@H](COc1ccccc1)N1CCN(CCc2ccccc2)CCC1=O	i	11%	?	-4%	11%	-1%
COC(=O)c1oc2ccc(Br)cc2c1NC(=O)CCN1CCOCC1	i	-36%	-5%	2%	22%	4%
O=C1NC(c2cccc(Br)c2)=N/C1=C\c1ccco1	i	45µM*	53%	2%	6%	1%
C=CCSc1nc2sc3c(c2c(=O)n1CC)CCc1ccccc1-3	i	7.1µM*	7%	-4%	9%	-21%
O=C(NC(=S)NCc1ccccc1)c1cccc(Cl)c1	-14%	28µM*	?	-1%	8%	-1%
C=CCOc1ccc(/C=C/C(=O)Nc2ccc(C(N)=O)cc2)cc1	/	1%	/	/	/	/
COc1ccccc1N1CCN([C@@H]2[C@H](O)[C@H](CO)O[C@@H]2CN(Cc2ccc(F)cc2)Cc2ccc(F)cc2)CC1	/	28µM*	/	/	/	/
Oc1ccc(-c2n[nH]c(=S)n2-c2ccc3c(c2)OCCO3)cc1	-25%	?	12%	7%	4%	2%
COCc1nn2c(=O)c(NC(=O)c3ccc(Cl)cc3)cnc2s1	/	9%	/	/	/	/
CCOc1cc(/C=N/N=C(N)N)ccc1OCc1ccc(Cl)cc1	i	?	11µM*	-13%	-32%	-2%
SMILES	PTHR1 ag	12-LOX inh	GLP1R inv ag	Glioma ERSR ind	GLP-1R agonist	GLS inhibitor
CCN(CC)c1nc(C#N)cc(-c2ccc(OC)cc2)n1	-8%[57.5 µM]	-35%	?	-6%	7%	-2%
Cc1ccc(-c2cc(C(=O)Nc3cc(F)ccc3F)c3ccccc3n2)o1	/	7.9µM*	/	/	/	/
COC(=O)C1=CN(c2ccc(Oc3ccccc3)cc2)C(N)=C(C#N)C1c1ccccc1 (configuration not stated)	-53%	?	?	/	/	/
CNC(=O)c1ccc(NC(=O)c2cccc(N(C)C)c2)cc1	/	-4%	/	/	/	/
CC(=O)N1CCN(C(=S)c2ccc(N(C)C)cc2)CC1	-13%[57.5 µM]	?	0%	-5%	-2%	36%
Cc1cc(C)c(S(=O)(=O)c2c(C)cccc2C)c(Cl)n1	-33%	-2%	-18%	-3%	6%	11µM*
O=C(N/C(=C\c1ccc(Cl)cc1)C(=O)N1CCCCC1)c1ccco1	-16%	-5%	10µM*	-5%	10%	5%
O=C(OCCOc1cccc(Cl)c1)c1cc(S(=O)(=O)N2CCCCC2)ccc1N1CCOCC1	-16%	?	5.6µM*	-2%	-1%	13%
O=C(CNc1cc([N+](=O)[O-])ccc1NCCO)Nc1cccc(S(=O)(=O)N2CCCCC2)c1	-60%	347%	?	0%	0%	19%
Cc1nc2cc(C(=O)Nc3ccccc3N3CCCC3=O)ccc2n1-c1ccccc1	/	11%	/	/	/	/
COc1ccc(C(=O)NC(C)c2nnc(SCc3ccc(Cl)c(Cl)c3)n2C)cc1 (configuration not stated)	i	4µM*	?	-5%	10%	2%
Cn1nc(-c2ccccc2)cc1NC(=O)Nc1ccccc1F	i	0%	?	?	7%	-8%

Screening data from PubChem BioAssay.
